Marburg entry inh = qHTS for inhibitors of binding or entry into cells for Marburg Virus. Marburg virus pseudotyped entry inhibition, cell reporter. Potency, µM (titrated, usually from 37.8 µM), for inactives: at the highest dose activity change, negative = inhibition, usual class: inhibitors. 300,000 tested, 1.8% active. AID 540276, 2011; calls by dose curve; tested in HEK293 cells; also: potency is read from the fitted curve at half-maximal effect
FMDV inh = High Throughput Screening for Foot and Mouth Disease Virus Antivirals | 410,000 tested, 1.2% active | AID 1159524, 2015 | Potency, µM (doses to about 57.9 µM), for inactives: top-dose activity change, negative = inhibition, hits mostly inhibitors | FMDV antiviral cell-based qHTS; calls by dose curve; tested in HEK293T cells; also: read-out not given here; potency is read from the fitted curve at half-maximal effect; nearly all actives have a fitted effect of over 45% in size
HCMV antiviral = qHTS Assay for inhibitors of the human cytomegalovirus (HCMV); 410,000 tested, 4.5% active; HFF cells, HCMV-luciferase reporter, 72 h; hits give low values; activity change, negative = inhibition, % at 57.5 µM; AID 1259415, 2018; in the data active = activity change below about -60%; inconclusive = no clear call, values can overlap the other calls; inactive = above about -39%
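Human foreskin fibroblasts infected with luciferase-reporter HCMV at MOI 1 PFU/cell, compounds at two doses. Luciferase measured 72 h post infection; normalized to buffer-only basal and Salinomycin (10uM) controls.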
HCV inh = qHTS Assay for Inhibitors of Hepatitis C Virus (HCV); 340,000 tested, 3.4% active; Huh7.5.1 HCVcc-Cre infection, luciferase reporter, 44 h; Potency, µM (highest dose often 41.8 µM), without a hit: top-dose activity change, negative = inhibition, hits mostly inhibitors; also: potency is read from the fitted curve at half-maximal effect
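Antiviral activity was scored by luciferase reporter output from cells infected with HCVcc-Cre (~0.5 moi) in presence of compound, 44 h infection period, cells seeded 1,000/well 4 h prior.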
Lassa entry inh = qHTS for Inhibitors of binding or entry into cells for Lassa Virus; Lassa virus pseudotype entry inhibition, cell reporter; Potency, µM (highest dose often 37.9 µM), without a hit: at the highest dose activity change, negative = inhibition, usual class: inhibitors; 300,000 tested, 1.2% active; AID 540256, 2011; calls by dose curve; tested in HEK293 cells; also: potency is read from the fitted curve at half-maximal effect; nearly all actives have a fitted effect of over 50% in size
FBPA Giardia inh = qHTS Assay for Inhibitors of Fructose-1,6-bisphosphate Aldolase from Giardia Lamblia. Potency, µM (top dose mostly 59.6 µM), for inactives: at the top dose activity, negative = inhibition, actives largely listed as inhibitors. purified Giardia FBPA. A8B2U2. 290,000 tested, 0.71% active; also: potency is read from the fitted curve at half-maximal effect; nearly all actives have a fitted effect of over 55% in size
Target sequence (A8B2U2 whole entry, looked up): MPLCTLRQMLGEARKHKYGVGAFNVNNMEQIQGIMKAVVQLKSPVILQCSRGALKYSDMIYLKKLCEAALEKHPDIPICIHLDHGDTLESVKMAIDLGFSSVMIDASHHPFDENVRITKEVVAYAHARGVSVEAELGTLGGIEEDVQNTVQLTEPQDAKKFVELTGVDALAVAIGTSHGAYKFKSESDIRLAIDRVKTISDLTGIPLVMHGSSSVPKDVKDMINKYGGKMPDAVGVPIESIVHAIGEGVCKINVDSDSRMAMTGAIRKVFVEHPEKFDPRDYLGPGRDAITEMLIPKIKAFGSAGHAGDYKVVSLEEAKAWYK
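Giardia FBPA (40 nM reagent) was preincubated 10 min at RT with compound (up to 57.5 uM final), then substrate plus GAPDH/TPI/NAD/arsenate coupling system with diaphorase/resazurin was added; resorufin fluorescence (525/598 nm) was read after 20 min.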
* hit, by the source's call; [ ] = remark or other dose. Hits are enriched below; roughly 8.3% of the tested compounds scored in any of these assays. Unless noted, calls follow the shape of the dose curve; as a rule, active = well fitted curve in the direction sought with a large enough effect; inconclusive = small, poorly fitted or top-dose-only effect, or another doubt; inactive = no such curve, though single readings can be large; an effect the other way counts as inactive or inconclusive. % is scaled to controls: 0 for no effect and ±100 for the full control effect.

What do the screens show for `CC(C)OC(=O)[C@@H]1CC[C@H](C)[C@@H](CCCCO)O1`?
FBPA Giardia inh: 1%

What do the screens show for `O=C(Nc1ccc2nc(SCCOc3ccccc3Cl)sc2c1)c1cccs1`?
Marburg entry inh: 2%[46.1 µM]; FMDV inh: -24%; HCMV antiviral: -88*; Lassa entry inh: -6%[46.1 µM]

What do the screens show for `CCc1ccc(/C(C)=N/NC(=O)c2ccccn2)cc1`?
FMDV inh: 43%; HCMV antiviral: 14; HCV inh: -2%; FBPA Giardia inh: -6%

Results for COc1ccc(Cn2ccc3nc(C)c(C(=O)NCc4ccc(F)cc4)cc3c2=O)cc1 ?
FMDV inh: -17%; HCMV antiviral: -77*; Lassa entry inh: inconclusive

Results for O=C(CCn1cncn1)NCC1Cc2cc(-c3ccsc3)cc(Cl)c2O1 (centres undefined) ?
FMDV inh: 3%

What do the screens show for `CCN(CCCNC(=O)c1ccc(Sc2ccc(F)cc2)c(NC(C)=O)c1)c1ccccc1`?
FMDV inh: -4%; HCMV antiviral: 34; Lassa entry inh: -17%[46.1 µM]

Results for CC[C@H](NC(=O)[C@H](CCC(=O)O)NC(=O)[C@H](CCC(=O)O)NC(=O)[C@H](CC(=O)O[S+](=O)([O-])c1cccc2c(NCCN)cccc12)NC(=O)[C@H](CCC(=O)O)NC(=O)[C@H](CC(=O)O)NC(C)=O)C(=O)ON[C@@H](C)C(=O)N[C@@H](CO)C(=O)N[C@@H](CCCCNC(=O)c1ccc(N=Nc2ccc(N(C)C)cc2)cc1)C(N)=O ?
FBPA Giardia inh: -5%

What do the screens show for `COC(=O)[C@@]1(C#N)CC(=O)N([C@@H](C)c2ccccc2)[C@H]1c1ccc(OC)cc1`?
HCMV antiviral: -3

How did O=C(C[n+]1ccccc1)N/N=C/c1ccc(C(=O)O)cc1 do in these assays?
FMDV inh: -20%; HCMV antiviral: -21; HCV inh: 19%

How did CC(=O)n1cc(-c2ccncc2)c2ccccc21 do in these assays?
FMDV inh: -21%; HCMV antiviral: -94*; HCV inh: 10µM*; FBPA Giardia inh: -16%

Results for COc1ccc2c(c1)C(=O)[C@H](OC(=O)NS(=O)(=O)c1ccc(C)cc1)[C@@H](c1ccc(OC)c(Br)c1)O2 ?
FBPA Giardia inh: 4%

How did Clc1cccc(N/N=C/c2ccc(N3CCOCC3)s2)c1 do in these assays?
Marburg entry inh: 17%; FMDV inh: inconclusive; HCMV antiviral: -83*; HCV inh: 6%; Lassa entry inh: 4%; FBPA Giardia inh: -14%

How did COc1ccc(-c2[nH]nc3nc(N4CCN(C(=O)c5ccoc5)CC4)cc(C(F)(F)F)c23)cc1 do in these assays?
FMDV inh: inconclusive; HCMV antiviral: -77*

Results for NC(=S)N/N=C/c1ccc(-c2cccc([N+](=O)[O-])c2)o1 ?
Marburg entry inh: -26%; FMDV inh: -6%; HCMV antiviral: -19; HCV inh: inconclusive; Lassa entry inh: -2%; FBPA Giardia inh: -3%

What do the screens show for `Cc1ccc(C(C)C)c(OCCNC(=S)Nc2cccc3ccccc23)c1`?
Marburg entry inh: inconclusive; FMDV inh: inconclusive; HCMV antiviral: -25; HCV inh: 32µM*; Lassa entry inh: 16%; FBPA Giardia inh: 2%

Results for O=C(NN=Cc1cc(=O)[nH]c(=O)[nH]1)c1ccncc1 ?
Marburg entry inh: 13%; FMDV inh: -16%; HCMV antiviral: -68*; HCV inh: 39%; Lassa entry inh: 15%

How did COc1ccc(C(CCNCc2ccc(OC(C)C)cc2)C(C)C)cc1 (centres undefined) do in these assays?
Marburg entry inh: inconclusive; FMDV inh: inconclusive; HCMV antiviral: -79*; HCV inh: inconclusive; Lassa entry inh: inconclusive; FBPA Giardia inh: 2%

How did COc1ccc(CN(C)CC2CCCN(CCc3ccc(Cl)cc3)C2)cc1OC (centres undefined) do in these assays?
Marburg entry inh: 2.2µM*; FMDV inh: -15%; HCMV antiviral: 43; HCV inh: 10µM*; Lassa entry inh: inconclusive; FBPA Giardia inh: 13%

How did CCS(=O)(=O)c1cc([N+](=O)[O-])c(Sc2ccccc2NC(C)=O)s1 do in these assays?
Marburg entry inh: inconclusive; FMDV inh: 16µM*; HCMV antiviral: inconclusive; HCV inh: 8%; Lassa entry inh: inconclusive; FBPA Giardia inh: -9%

How did CCOC(=O)C1(CCc2ccccc2)CCN(C2CCSCC2)CC1 do in these assays?
Marburg entry inh: 10µM*; FMDV inh: -14%; HCMV antiviral: -27; HCV inh: 8%; Lassa entry inh: inconclusive; FBPA Giardia inh: -1%

What do the screens show for `COC(=O)C1=C2CCO[C@H]2[C@@H]2[C@@H](C)[C@H](OC)c3ccccc3[C@@H]12`?
Marburg entry inh: inconclusive; Lassa entry inh: -6%[14.3 µM]

How did O=C(c1cc2c(=O)oc3ccccc3c2s1)N1CCN(c2cccc(Cl)c2)CC1 do in these assays?
Marburg entry inh: 0%[46.1 µM]; FMDV inh: -7%; HCMV antiviral: -62*; Lassa entry inh: -17%[46.1 µM]

What do the screens show for `Nc1nc(SCc2ccccc2[N+](=O)[O-])c2ncn(Cc3ccccc3)c2n1`?
Marburg entry inh: inconclusive; FMDV inh: -21%; HCMV antiviral: 3; HCV inh: 11µM*; Lassa entry inh: -13%[46.1 µM]

Results for O=C1NC2C(=CC(O)C(O)C2O)c2cc3c(cc21)OCO3 (centres undefined) ?
Marburg entry inh: inconclusive; FMDV inh: inconclusive; HCMV antiviral: -77*; HCV inh: 0.56µM*; Lassa entry inh: 1µM*

Results for CCn1c(/N=C/c2ccccc2NS(=O)(=O)c2ccc(C)cc2)nc2ccccc21 ?
Marburg entry inh: inconclusive; FMDV inh: 3%; HCV inh: 31%; Lassa entry inh: 11µM*; FBPA Giardia inh: inconclusive

What do the screens show for `COc1cccc(/C=C2\Sc3ccc(C(=O)NCc4cccnc4)cc3N(C)C2=O)c1`?
Marburg entry inh: inconclusive; FMDV inh: inconclusive; HCMV antiviral: 0; HCV inh: inconclusive; Lassa entry inh: -12%[46.1 µM]; FBPA Giardia inh: -2%

Results for O=C(CN1c2ccccc2S(=O)(=O)c2ccccc21)Nc1ccccc1F ?
Marburg entry inh: 2%[46.1 µM]; FMDV inh: 0%; HCMV antiviral: -63*; HCV inh: -3%; Lassa entry inh: -14%[46.1 µM]
